Results from PubChem BioAssay (NCATS).
Results filed as inconclusive are left out. Calls of active or inactive are those of the source. Calls follow the shape of the dose curve; as a rule, active = well fitted curve in the direction sought with a large enough effect; inconclusive = small, poorly fitted or top-dose-only effect, or another doubt; inactive = no such curve, though single readings can be large; an effect the other way counts as inactive or inconclusive.

Experiments:
[1] = Quantitative High-Throughput drug screen in 47 multiple myeloma cell lines against the NCATS MIPE library collection: KMS12PE_JCRB cell viability assay (AID 1918972); conditions: KMS12PE myeloma viability, CellTiter-Glo ATP, 48 h; series mostly up to 45.8 µM; also: nearly all actives have a fitted effect of over 30% in size; also: potency is read from the fitted curve at half-maximal effect
Procedure, shortened: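 Viability readout: CellTiter-Glo luminescence following 5 min room-temperature incubation with reagent. Prior exposure: 48 h, 37C, humidified 5% CO2, 500 cells per well.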

[2] = Quantitative High-Throughput drug screen in 47 multiple myeloma cell lines against the NCATS MIPE library collection: KMS20_JCRB cell viability assay (AID 1918973); conditions: CellTiter-Glo ATP, 48 h; series mostly up to 45.8 µM; also: nearly all actives have a fitted effect of over 45% in size
Procedure, shortened: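 qHTS of the MIPE 4.0 collection: 500 myeloma cells/well, 48 h drug exposure at 37C in 5% CO2, then CellTiter-Glo for 5 min at room temperature before luminescence reading.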

[3] = Quantitative High-Throughput drug screen in 47 multiple myeloma cell lines against the NCATS MIPE library collection: KMS26_JCRB cell viability assay (AID 1918975); conditions: KMS26 myeloma cells viability, CellTiter-Glo ATP, 48 h; series mostly up to 45.8 µM; also: nearly all actives have a fitted effect of over 45% in size; also: potency is read from the fitted curve at half-maximal effect
Procedure, shortened: (§1)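 Relative luminescence from CellTiter-Glo served as the viability signal, referenced to DMSO-treated (100%) and cell-free medium (0%) controls. Treatment lasted 48 hours at 37C with 500 cells per well.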

[4] = Quantitative High-Throughput drug screen in 47 multiple myeloma cell lines against the NCATS MIPE library collection: OCIMY1_PLB cell viability assay (AID 1918979); conditions: OCI-MY1 myeloma viability, CellTiter-Glo ATP, 48 h; series mostly up to 45.8 µM; also: nearly all actives have a fitted effect of over 35% in size
Procedure, shortened: (§2)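 Cells were exposed to library compounds for 48 hours, after which ATP was measured by CellTiter-Glo. Signal was taken as median relative luminescence units.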

[5] = Quantitative High-Throughput drug screen in 47 multiple myeloma cell lines against the NCATS MIPE library collection: MMM1_PLB cell viability assay (AID 1918976); conditions: MMM1 myeloma cells viability, CellTiter-Glo, 48 h; series mostly up to 45.8 µM; also: nearly all actives have a fitted effect of over 35% in size; also: potency is read from the fitted curve at half-maximal effect
Procedure, shortened: as §2

[6] = Quantitative High-Throughput drug screen in 47 multiple myeloma cell lines against the NCATS MIPE library collection: NCIH929_DSMZ cell viability assay (AID 1918978); conditions: NCI-H929 myeloma viability, CellTiter-Glo ATP, 48 h; series mostly up to 45.8 µM; also: nearly all actives have a fitted effect of over 35% in size; also: potency is read from the fitted curve at half-maximal effect
Procedure, shortened: as §2

[7] = Quantitative High-Throughput drug screen in 47 multiple myeloma cell lines against the NCATS MIPE library collection: MM1S_ATCC cell viability assay (AID 1918980); conditions: MM1S myeloma viability, CellTiter-Glo ATP luminescence, 48 h; series mostly up to 45.8 µM; also: nearly all actives have a fitted effect of over 45% in size; also: potency is read from the fitted curve at half-maximal effect
Procedure, shortened: as §2

[8] = Quantitative High-Throughput drug screen in 47 multiple myeloma cell lines against the NCATS MIPE library collection: MOLP8_DSMZ cell viability assay (AID 1918977); conditions: MOLP8 myeloma viability, CellTiter-Glo ATP luminescence, 48 h; series mostly up to 45.8 µM; also: nearly all actives have a fitted effect of over 45% in size; also: potency is read from the fitted curve at half-maximal effect
Procedure, shortened: as §2

[9] = Quantitative High-Throughput drug screen in 47 multiple myeloma cell lines against the NCATS MIPE library collection: KMS12BM_JCRB cell viability assay (AID 1918971); conditions: KMS12BM myeloma viability, CellTiter-Glo ATP, 48 h; series mostly up to 45.8 µM; also: potency is read from the fitted curve at half-maximal effect; nearly all actives have a fitted effect of over 35% in size
Procedure, shortened: as §1

Measured: Potency

CCOC(=O)c1ccc(C#Cc2ccc3c(c2)C(C)(C)CCS3)nc1
active: [1] 11.8 µM
inactive: [2] | [3] | [4]

CC1=CC(=O)c2ccccc2C1=O
active: [3] 10.5 µM | [5] 8.33 µM | [6] 9.35 µM | [7] 18.7 µM
inactive: [1]

CCCOc1ccc(C(=O)OCCN(CC)CC)cc1N
not listed: [5] | [7] | [9]
inactive: all other assays above

Cc1noc(NS(=O)(=O)c2ccc(N)cc2)c1C
inactive: [1] | [3] | [6] | [4]

NCCCC(O)(P(=O)(O)O)P(=O)(O)O
active: [7] 11.8 µM
not listed: [8] | [9]
inactive: all other assays above

Cn1nnc2c(C(N)=O)ncn2c1=O
not listed: [7] | [8] | [9]
inactive: all other assays above

CCN1CCCC1CNC(=O)c1cc(S(N)(=O)=O)ccc1OC (centres undefined)
inactive: [1] | [3] | [5] | [6] | [4]

Cc1ncc([N+](=O)[O-])n1CCO
inactive: [1] | [8] | [6] | [4]

O=S(=O)(c1cccc2cnccc12)N1CCCNCC1
inactive: [1] | [2] | [4]

NC(=O)c1cccc(N)c1
inactive: [1] | [2] | [3] | [4]
active: [6] 16.6 µM

CC(C)(C#N)c1cc(Cn2cncn2)cc(C(C)(C)C#N)c1
active: [5] 1.32 µM
not listed: [8] | [9]
inactive: all other assays above

NC(=O)c1cccnc1
not listed: [3] | [5] | [9]
inactive: all other assays above

NC(N)=NC(N)=NCCc1ccccc1
active: [9] 10.5 µM | [5] 5.26 µM | [7] 2.96 µM

O=C(O)c1cccnc1
active: [5] 1.48 µM
inactive: [1] | [2] | [6] | [4] | [7]

CN(Cc1cc(Br)cc(Br)c1N)C1CCCCC1
active: [5] 33.2 µM
inactive: [1] | [6] | [7]

CCN(C)C(=O)Oc1cccc([C@H](C)N(C)C)c1
inactive: [1] | [6] | [4] | [7]

COC(=O)Nc1nc2ccc(S(=O)c3ccccc3)cc2[nH]1 (centres undefined)
inactive: [3] | [5]

CC1=C(C(=O)O)N2C(=O)[C@@H](NC(=O)C(N)c3ccccc3)[C@H]2SC1 (some centres undefined)
inactive: [1] | [2] | [6] | [4]

CCC(C)(C)c1ccc(CC(C)CN2C[C@@H](C)O[C@@H](C)C2)cc1 (some centres undefined)
inactive: [1] | [6]

CC(=O)CC(c1ccccc1)c1c(O)c2ccccc2oc1=O (centres undefined)
inactive: [1] | [2] | [3] | [6] | [4]

N[C@@H](Cc1ccc(O)c(O)c1)C(=O)O
inactive: [1] | [2] | [6]

OC(Cn1cncn1)(Cn1cncn1)c1ccc(F)cc1F
inactive: [1] | [3] | [6] | [4]
active: [5] 10.5 µM

COc1cc([C@@H]2c3cc4c(cc3[C@H](O)[C@H]3COC(=O)[C@H]23)OCO4)cc(OC)c1OC
inactive: [1] | [5] | [6] | [4] | [7]

O=C(O)c1cc(=O)[nH]c(=O)[nH]1
inactive: [1] | [3] | [6] | [7]

CC1CC2C3CCC4=CC(=O)C=C[C@]4(C)[C@@]3(F)[C@@H](O)C[C@]2(C)[C@@]1(O)C(=O)CO (some centres undefined)
inactive: [1]
active: [5] 0.0264 µM | [8] 0.935 µM | [6] 0.0526 µM | [7] 0.59 µM
